# According to PubChem BioAssay AID1851 (National Center for Advancing Translational Sciences (NCATS), 2009):
# Hit rate of the full screen: of about 16,000 compounds, about 2,600 (16%) were called active. Inconclusive results (about 20%) are left out. Calls follow the shape of the dose curve; as a rule, active = well fitted curve in the direction sought with a large enough effect; inconclusive = small, poorly fitted or top-dose-only effect, or effect the other way; inactive = no such curve, though single readings can be large or run the other way. Not all results are given here.
# Target: Cytochrome P450 2D6 (Homo sapiens) (UniProt P10635)
# Sequence (P10635 whole entry, looked up): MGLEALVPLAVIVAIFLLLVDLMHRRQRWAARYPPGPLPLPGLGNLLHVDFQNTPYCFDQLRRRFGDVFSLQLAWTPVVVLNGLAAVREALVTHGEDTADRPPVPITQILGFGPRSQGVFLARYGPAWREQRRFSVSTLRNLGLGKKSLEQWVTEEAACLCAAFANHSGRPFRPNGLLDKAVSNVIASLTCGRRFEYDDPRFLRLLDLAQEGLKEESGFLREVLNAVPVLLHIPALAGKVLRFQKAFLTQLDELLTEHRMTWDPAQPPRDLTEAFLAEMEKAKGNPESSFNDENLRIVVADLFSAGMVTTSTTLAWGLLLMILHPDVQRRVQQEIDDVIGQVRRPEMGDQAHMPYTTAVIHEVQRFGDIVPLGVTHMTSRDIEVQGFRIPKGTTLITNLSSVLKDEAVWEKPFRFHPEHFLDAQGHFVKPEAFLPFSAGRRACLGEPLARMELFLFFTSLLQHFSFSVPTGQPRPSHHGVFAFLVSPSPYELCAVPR
# Assay: Cytochrome panel assay with activity outcomes
# Settings: recombinant CYP, pro-luciferin dealkylation, luminescence, p450-cyp2d6; series mostly up to 57.1 µM; activity, negative = inhibition: at the top concentration
# % is scaled to controls: 0 for no effect and ±100 for the full control effect.
SMILES,"activity, negative = inhibition",AC50
COc1cccc(-c2nccc(NCc3cnc(C)cn3)n2)c1,-11.9% (inactive),
CCn1c(=O)[nH]c2ccccc21,-7.63% (inactive),
Cc1cc(C(=O)NNC(=S)NC(C)c2ccccc2)c2ccccc2n1 (stereo not drawn),,inactive
O=C(COc1ccccc1)Nc1ccc(-c2nnc(-c3ccco3)o2)cc1,-15.7% (inactive),
COc1cc(/C=C/C(=O)Nc2ccccc2C(F)(F)F)cc(OC)c1OC,4.2% (inactive),
Cc1nc2ccccc2n1CC(=O)N/N=C\c1ccccn1,-12.2% (inactive),
Clc1ccc2c(c1)C=Nc1c(NCc3ccccc3)ncnc1O2,-0.537% (inactive),
O=C1c2ccccc2C(=O)N1CC(=O)N1c2ccccc2CCc2ccccc21,-0.19% (inactive),
COc1ccc2nc(N)sc2c1,-5.21% (inactive),
Cc1ccccc1C(=O)N1CCN(c2ccc([N+](=O)[O-])c(N3CCOCC3)c2)CC1,-1% (inactive),
COc1ccccc1/C=C/C(=O)c1c2c(c(C)[nH]c1=O)CCCC2,-1.51% (inactive),
O=C(Nc1cccc(-c2cn3cccnc3n2)c1)c1ccco1,-3.97% (inactive),
COc1ccc(N(CC(=O)O)N=O)cc1,8.99% [at 11.4 µM] (inactive),
COc1ccc(/C=C/c2ccncc2)cc1,,8.91 µM (active)
COc1ccc2nc(N3C(=O)CC(Cc4ccc(Cl)cc4)C3=O)sc2c1 (stereo not drawn),-13.6% (inactive),
O=C1C=CC(=Nc2cccc3c(N=C4C=CC(=O)O4)cccc23)O1,3.55% [at 11.4 µM] (inactive),
C[C@@H](C(=O)NCc1cccc2ccccc12)[C@H]1C[C@]1(C)[C@H](NC(=O)OCc1ccccc1)c1ccccc1,-9.78% (inactive),
O=S(=O)(O)c1ccc(-c2nnc(-c3ccccn3)nc2-c2ccc(S(=O)(=O)O)o2)o1,16.6% [at 11.4 µM] (inactive),
CCCc1nnc(SCC(=O)N2C(C)CCCC2C)n1CCCOC (stereo not drawn),0.151% (inactive),
COc1ccccc1CN1CCC2(CC1)CCN(C(=O)c1ccco1)CC2,,12.6 µM (active)
Cc1cc(N)c2ccccc2[n+]1CCCCCCCCCCCCCC[n+]1c(C)cc(N)c2ccccc21,,7.94 µM (active)
COC(=O)[C@@]1(Cc2ccc(OC)cc2)[C@H]2c3cc(C(=O)N4CCCC4)n(CCn4cc([N+](=O)[O-])nc4C)c3C[C@H]2CN1C(=O)c1ccccc1,-0.835% (inactive),
Clc1ccc(CC[C@H](Cn2ccnc2)Sc2c(Cl)cccc2Cl)cc1,,1.26 µM (active)
C/C(O)=C\c1nc2ccccc2oc1=O,-0.0426% (inactive),
O=C(c1cnccn1)N1CCC2(CC1)CN(C(c1ccccc1)c1ccccc1)C2,,6.31 µM (active)
CN(C)c1ncc2nc(-c3cccs3)c(=O)n(CCc3ccccc3)c2n1,-3.61% (inactive),
O=C(Nc1ccccc1)OC[C@H](CN1CCCCC1)OC(=O)Nc1ccccc1,,0.398 µM (active)

SMILES,"activity, negative = inhibition",AC50
CN(C)c1ncc2nc(-c3ccccc3)c(=O)n(C)c2n1,-8.32% (inactive),
CCCOc1ccc(CSC(CC(=O)O)C(=O)O)cc1 (stereo not drawn),7.86% (inactive),
C[C@@]1(C(NC(=O)Cc2ccccc2)c2ccc(-c3ccccc3)cc2)C[C@H]1C1CCCCC1 (stereo partly drawn),2.63% (inactive),
NNC(=O)CNC(c1ccccc1)c1cc(Br)ccc1NC(=O)c1ccccc1Br (stereo not drawn),,7.94 µM (active)
CN(C)c1ncc2nc(-c3cccs3)c(=O)n(-c3ccccc3)c2n1,-11% (inactive),
CN(C)c1ncc2nc(-c3cc(F)cc(F)c3)c(=O)n(Cc3cccs3)c2n1,-2.95% (inactive),
OCCCSCCO,-3.94% [at 11.4 µM] (inactive),
COc1cc2nc(SCc3ccc(Cl)cc3Cl)n(Cc3cccs3)c(=N)c2cc1OC,,2.24 µM (active)
COC(=O)[C@@H]1C[C@H]1[C@@H](NC(=O)c1cccnc1)c1ccccc1,-11.1% (inactive),
O=[N+]([O-])c1cc(C(F)(F)F)ccc1NCCCCNS(=O)(=O)c1ccc2ccccc2c1,-21.4% (inactive),
COc1cc2cc3c(N)c(C(=O)Nc4sc(C)c(C)c4C#N)sc3nc2cc1OC,-0.0904% (inactive),
CC[C@@H]1OC(=O)[C@H](C)[C@H](O[C@@H]2C[C@](C)(OC)[C@H](O)[C@H](C)O2)[C@H](C)[C@H](O[C@@H]2O[C@@H](C)C[C@@H](N(C)C)[C@@H]2O)[C@](C)(O)C[C@H](C)C(=O)[C@H](C)[C@H](O)[C@]1(C)O,5.87% [at 25.6 µM] (inactive),
O=c1c2ccccc2nc2n1C(CSc1ccc(F)cc1)CN2 (stereo not drawn),0.0903% (inactive),
CN(Cc1ccco1)c1ncnc2ccc(-c3ccccc3Cl)cc12,,7.94 µM (active)
CCc1ccc(N2C(=O)c3ccc4c5c(ccc(c35)C2=O)CC4)cc1,-7.44% (inactive),
COc1ccc2[nH]cc(CCNc3nc(-c4ccc(N(C)C)cc4)nc4ccccc34)c2c1,,7.94 µM (active)
O=c1c(-c2cc(F)cc(F)c2)nc2cnc(Oc3ccccc3)nc2n1C1CC1,-1.3% (inactive),
Cc1cc(NC(=O)C2CCCC2)n(-c2nc3ccccc3[nH]2)n1,-10.9% (inactive),
Nc1ncncc1-c1ccc([N+](=O)[O-])cc1,9.87% (inactive),
FC(F)(F)c1ccccc1-c1cncnc1NCCc1cnc[nH]1,,12.6 µM (active)
CC(C)NCCOCCSc1ccc(Cl)cc1,,3.55 µM (active)
N#C/C(=C\c1cc([N+](=O)[O-])c(N2CCCCC2)cc1N1CCCCC1)c1nn(-c2ccccc2)c(N)c1C#N,27.3% (inactive),
CC(=O)OCC(=O)[C@]12OC(C)(C)O[C@@H]1C[C@H]1[C@H]3CC=C4C[C@@H](O)CC[C@]4(C)[C@H]3CC[C@]12C,25.3% [at 11.4 µM] (inactive),
COc1ccccc1-c1cc(N(C)Cc2ccco2)ncn1,,12.6 µM (active)
COCCNC(=O)COc1ccc(OCCNC[C@@H](O)COc2ccccc2)cc1,,5.01 µM (active)
Cc1ccc(-c2noc(CN3CCN(C(c4ccccc4)c4ccccc4)CC3)n2)cc1,22.1% (inactive),
